Experimental findings from PubChem BioAssay (NCI) are described below.

About 83,000 compounds went through this panel and 20% of them were active in at least one assay; those are over-represented in the sample as a whole.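 Cells were grown in 96-well plates and exposed to the test compound at a single concentration for 48 hours; results are reported as percent growth, with values below 10 considered active.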 Active and inactive are the calls of the source.

One assay concerns SK-OV-3 ovarian. Kind of assay: NCI-60 one-dose screen, 48 h (100 = growth as untreated, 0 = no growth, -100 = all killed). Particulars: 10 µM unless noted.
Take `CSc1nc(N)n2nccc2n1`: the growth was 105% (inactive).
The same measure, in the same setting: under `Cc1nnc(-c2cc3c(ccc4ccccc43)oc2=O)c2cn(-c3ccc(Cl)cc3)nc12` stands 91.7% (inactive).
Same read-out and setting: under `COc1ccc(CNCCCN2C(=O)c3ccc4c5c(ccc(c35)C2=O)C(=O)N(CCCNCc2ccc(OC)c(OC)c2OC)C4=O)c(OC)c1OC` stands -77.4% (active); under `CCCCCCCCCCCCOC(=N)N(C)C`, 97.3% (inactive); under `COCC(=O)NNc1[nH]c(-c2ccc(OC)cc2)cc1C#N`, 112% (inactive).
For the molecule `c1cc(C2CCCCC2)ccc1OCCCCCCN1CCNCC1`, the growth was 83.8% (inactive).
Same read-out and setting: under `O=C(CCCC(=O)Nc1ccc(Cn2nnc3cc(Cl)c(Cl)cc32)cc1)Nc1ccc(CN2N=NC3C=C(Cl)C(Cl)=CC32)cc1` (stereo not drawn) stands 86.3% (inactive).
As to `COc1cc(N)c2nccc(C)c2c1OC`, the growth was 108% (inactive).
Same read-out and setting: under `COc1ccc(Cn2cc3c(c2)-c2oncc2CC3)cc1OC` stands -12.4% (active); under `Brc1c(-c2ccncc2)nc2n1CCS2`, 116% (inactive); under `CCc1c(C)c2ccc(OCC(=O)N=Nc3c(O)[nH]c4ccccc34)c(C)c2oc1=O`, 80.9% (inactive).
For `Nc1ccc(N=Nc2ccccc2)c2cc(S(=O)(=O)O)ccc12`, the growth was 97.8% (inactive).
Regarding `CC(C)CSc1nc(-c2ccc(F)cc2)c(C#N)c(N2CCCCC2)n1`, the growth was 99.6% (inactive).
As for `Cc1ccc2c(O)c(O)cc(NC(C)CCCN)c2n1` (stereo not drawn), the growth is 102% (inactive).
Turning to `CCn1cnc(C[C@H](NC(=O)[C@@H](NC(=O)Nc2cc(C(F)(F)F)cc(C(F)(F)F)c2)C(C)(C)C)C(=O)OC)c1`, the growth was -100% [100 µM] (active).
In the case of `CC(C)OCC1CO1` (stereo not drawn), the growth was 106% (inactive).
Same read-out and setting: under `COc1ccc(-c2nnc(SCC(=O)Nc3ccc(C(=O)/C=C/c4cc(OC)c(OC)c(OC)c4)cc3)n2-c2ccccc2)cc1OC` stands -54.7% [100 µM] (active); under `[N-]=[N+]=Nc1ncc(-c2ccc(C(F)(F)F)cc2)c(NC2CCCCCC2)n1`, 71.6% [100 µM] (inactive); under `CC(C)(C)c1cc(C[P+](c2ccc(Cl)cc2)(c2ccc(Cl)cc2)c2ccc(Cl)cc2)cc(C(C)(C)C)c1O`, 88.9% (inactive).
`O=C(OCC1CC2(Cl)C(Cl)=C(Cl)C1(Cl)C2(Cl)Cl)C1C(C(=O)OCC2CC3(Cl)C(Cl)=C(Cl)C2(Cl)C3(Cl)Cl)C2(Cl)C(Cl)=C(Cl)C1(Cl)C2(Cl)Cl` (stereo not drawn): the growth is 110% (inactive).
Consider `O=S(=O)(Cc1cccc2c(CS(=O)(=O)c3ccc(Cl)cc3)cccc12)c1ccc(Cl)cc1`, for which the growth was 94.7% (inactive).
`O=C(/C=C1\C(=O)N(Cc2ccccc2)c2ccccc21)c1ccc(OCCN2CCCCC2)cc1`: the growth is 99.7% (inactive).
As to `CC(C)(C)C(=O)CCCCCCCC/C=C/CCCC(O)c1ccco1` (stereo not drawn), the growth is 116% (inactive).
With `CC(=O)CCS(=O)c1ccccc1` (stereo not drawn), the growth is 110% (inactive).
In the case of `O=P(OCCCl)(OCCCl)C(O)c1ccccc1Cl` (stereo not drawn), the growth was 104% (inactive).
`CC1(C)C(O)NC(Cl)=C(C#N)C1(C#N)C#N` (stereo not drawn): the growth is 108% (inactive).
For the molecule `COc1ccc(C(O)(c2ccccc2)C(C(=O)O)c2ccccc2)cc1` (stereo not drawn), the growth is 102% (inactive).
Still for that read-out and setting: under `O=C(O)CC1Cc2ccccc2C1C(=O)O` (stereo not drawn) stands 102% (inactive); under `O=c1[nH]c(=S)[nH]c(O)c1/C=C1\C=Nc2ccccc21`, 104% (inactive); under `O=C1NCCN1/N=C/c1c(Cl)nc2n1CCS2`, 111% (inactive).
With `CCCC(=O)Nc1ccccc1C(=O)O`, the growth was 104% (inactive).
As to `CC(C)OC(=O)Nn1cnc2ccccc21`, the growth is 114% (inactive).
In the case of `O=C(NC1CCN(Cc2ccccc2)CC1)c1cc(-c2cccnc2)nc2ccc(Cl)cc12`, the growth was 102% (inactive).
`O=S(=O)(O)c1ccc2c(c1)Sc1cc(S(=O)(=O)O)ccc1O2`: the growth was 107% (inactive).
Regarding `CCCCCc1ccnc(CC(=O)c2ccc(OC)cc2)c1`, the growth was 92.5% (inactive).
`COc1ccc(-c2nc(SCC(C)C)nc(Nc3ccc([N+](=O)[O-])cc3)c2C#N)cc1`: the growth was 99.2% (inactive).
As for `COc1cc2ncnc(Nc3ccc4c(cnn4C(=O)Nc4ccccc4)c3)c2cc1OC`, the growth was 110% (inactive).
For the molecule `CCCCCSc1ccc2nc(NC(=O)OCC)sc2c1`, the growth was 39.1% (inactive).
Same read-out and setting: under `COc1ccc(C2=C/C(=C\c3ccc(Cl)cc3)C(=O)NN2C(=S)NN)cc1` stands 89.5% (inactive).

Another assay deals with IGROV1 ovarian. The description is as above. Particulars: 10 µM unless noted.
Turning to `CSc1nc(N)n2nccc2n1`, the growth is 105% (inactive).
Regarding `Cc1nnc(-c2cc3c(ccc4ccccc43)oc2=O)c2cn(-c3ccc(Cl)cc3)nc12`, the growth is 87% (inactive).
For `COc1ccc(CNCCCN2C(=O)c3ccc4c5c(ccc(c35)C2=O)C(=O)N(CCCNCc2ccc(OC)c(OC)c2OC)C4=O)c(OC)c1OC`, the growth was -79.6% (active).
`CCCCCCCCCCCCOC(=N)N(C)C`: the growth was 106% (inactive).
With `COCC(=O)NNc1[nH]c(-c2ccc(OC)cc2)cc1C#N`, the growth is 22.4% (inactive).
Consider `c1cc(C2CCCCC2)ccc1OCCCCCCN1CCNCC1`, for which the growth was 8.79% (active).
For the molecule `O=C(CCCC(=O)Nc1ccc(Cn2nnc3cc(Cl)c(Cl)cc32)cc1)Nc1ccc(CN2N=NC3C=C(Cl)C(Cl)=CC32)cc1` (stereo not drawn), the growth was 81.1% (inactive).
On to `COc1cc(N)c2nccc(C)c2c1OC`, for which the growth was 385% (inactive).
Consider `COc1ccc(Cn2cc3c(c2)-c2oncc2CC3)cc1OC`, for which the growth is 17.6% (inactive).
As to `Brc1c(-c2ccncc2)nc2n1CCS2`, the growth was 0.69% (active).
`CCc1c(C)c2ccc(OCC(=O)N=Nc3c(O)[nH]c4ccccc34)c(C)c2oc1=O`: the growth was 7.99% (active).
In the case of `Nc1ccc(N=Nc2ccccc2)c2cc(S(=O)(=O)O)ccc12`, the growth was 108% (inactive).
Regarding `CC(C)CSc1nc(-c2ccc(F)cc2)c(C#N)c(N2CCCCC2)n1`, the growth was 104% (inactive).
For `Cc1ccc2c(O)c(O)cc(NC(C)CCCN)c2n1` (stereo not drawn), the growth is 86.3% (inactive).
On the same count and under the same terms, under `CCn1cnc(C[C@H](NC(=O)[C@@H](NC(=O)Nc2cc(C(F)(F)F)cc(C(F)(F)F)c2)C(C)(C)C)C(=O)OC)c1` stands -71.5% [100 µM] (active); under `CC(C)OCC1CO1` (stereo not drawn), 110% (inactive).
The same measure, in the same setting: under `COc1ccc(-c2nnc(SCC(=O)Nc3ccc(C(=O)/C=C/c4cc(OC)c(OC)c(OC)c4)cc3)n2-c2ccccc2)cc1OC` stands -36.1% [100 µM] (active).
For `[N-]=[N+]=Nc1ncc(-c2ccc(C(F)(F)F)cc2)c(NC2CCCCCC2)n1`, the growth was 36.3% [100 µM] (inactive).
Consider `CC(C)(C)c1cc(C[P+](c2ccc(Cl)cc2)(c2ccc(Cl)cc2)c2ccc(Cl)cc2)cc(C(C)(C)C)c1O`, for which the growth was 52.1% (inactive).
`O=C(OCC1CC2(Cl)C(Cl)=C(Cl)C1(Cl)C2(Cl)Cl)C1C(C(=O)OCC2CC3(Cl)C(Cl)=C(Cl)C2(Cl)C3(Cl)Cl)C2(Cl)C(Cl)=C(Cl)C1(Cl)C2(Cl)Cl` (stereo not drawn): the growth was 115% (inactive).
As to `O=S(=O)(Cc1cccc2c(CS(=O)(=O)c3ccc(Cl)cc3)cccc12)c1ccc(Cl)cc1`, the growth is 91.4% (inactive).
Regarding `O=C(/C=C1\C(=O)N(Cc2ccccc2)c2ccccc21)c1ccc(OCCN2CCCCC2)cc1`, the growth was 6.02% (active).
As to `CC(C)(C)C(=O)CCCCCCCC/C=C/CCCC(O)c1ccco1` (stereo not drawn), the growth was 116% (inactive).
Regarding `CC(=O)CCS(=O)c1ccccc1` (stereo not drawn), the growth is 105% (inactive).
Regarding `O=P(OCCCl)(OCCCl)C(O)c1ccccc1Cl` (stereo not drawn), the growth is 98.6% (inactive).
Turning to `CC1(C)C(O)NC(Cl)=C(C#N)C1(C#N)C#N` (stereo not drawn), the growth is -10.9% (active).
Consider `COc1ccc(C(O)(c2ccccc2)C(C(=O)O)c2ccccc2)cc1` (stereo not drawn), for which the growth was 104% (inactive).
On the same count and under the same terms, under `O=C(O)CC1Cc2ccccc2C1C(=O)O` (stereo not drawn) stands 110% (inactive); under `O=c1[nH]c(=S)[nH]c(O)c1/C=C1\C=Nc2ccccc21`, 40.3% (inactive).
Regarding `O=C1NCCN1/N=C/c1c(Cl)nc2n1CCS2`, the growth is 84% (inactive).
Regarding `CCCC(=O)Nc1ccccc1C(=O)O`, the growth is 110% (inactive).
As for `CC(C)OC(=O)Nn1cnc2ccccc21`, the growth was 23.8% (inactive).
With `O=C(NC1CCN(Cc2ccccc2)CC1)c1cc(-c2cccnc2)nc2ccc(Cl)cc12`, the growth is 80.5% (inactive).
Consider `O=S(=O)(O)c1ccc2c(c1)Sc1cc(S(=O)(=O)O)ccc1O2`, for which the growth was 112% (inactive).
On to `CCCCCc1ccnc(CC(=O)c2ccc(OC)cc2)c1`, for which the growth is 108% (inactive).
Consider `COc1ccc(-c2nc(SCC(C)C)nc(Nc3ccc([N+](=O)[O-])cc3)c2C#N)cc1`, for which the growth was 94.3% (inactive).
With `COc1cc2ncnc(Nc3ccc4c(cnn4C(=O)Nc4ccccc4)c3)c2cc1OC`, the growth is 80.7% (inactive).
`CCCCCSc1ccc2nc(NC(=O)OCC)sc2c1`: the growth was 46.2% (inactive).
`COc1ccc(C2=C/C(=C\c3ccc(Cl)cc3)C(=O)NN2C(=S)NN)cc1`: the growth is 107% (inactive).
